High-throughput results (PubChem BioAssay)
Rows were chosen to be rich in hits. Some 19% of all compounds tested hit in one or more screens of this group.
HT1080 IDH1KD tx – toxicity to HT-1080 IDH1 knockdown cells (counter line). 2% of 360,000 active. HT-1080 IDH1 knockdown viability, ATP luminescence, 48 h. AID 686971. Potency, µM (highest dose often 46.1 µM), without a hit: top-dose activity, negative = toxicity, most hits filed as cytotoxic;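 also: potency is read from the fitted curve at half-maximal effect; 0% = DMSO wells and -100% = cell-free medium wells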
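Using the IDH1-knockdown HT-1080 line run in the same batch and compound series as the NT line, viability after 48 h at 37 °C was determined by CellTiter-Glo luminescence and expressed as % activity.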
HT1080NT lethal – kills 2HG-producing HT-1080-NT fibrosarcoma cells | 1.6% of 360,000 active | HT-1080-NT fibrosarcoma viability, CellTiter-Glo ATP luminescence, 48 h | Potency, µM (series often up to 46.1 µM), without a hit: top-dose activity, negative = less viability, most hits filed as cytotoxic | AID 686970;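 also: NT is the 2HG producing partner of a matched IDH1 knockdown line; potency is read from the fitted curve at half-maximal effect; 0% = DMSO-treated cells and -100% = media-only wells without cells; nearly all actives have a fitted effect of over 55% in size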
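HT-1080-NT; 750 cells/well; 5% FBS RPMI; 48 h compound, 37 degrees C; CellTiter-Glo luminescence; curve fitting and curve-class assignment.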
IL1B secr inh – blocks inflammasome-driven IL-1 beta release | THP-1 LPS/ATP IL-1B secretion, AlphaLISA, 16 h; active compounds read low | activity change, % at 57.5 µM | 4.7% of 360,000 active | AID 743279; in the data active = activity change below about -50%; inconclusive = mostly about -30% to -49%
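THP-1 cells pretreated 1 hr with compounds (up to 57.5 uM final), then stimulated with LPS (250 ng/mL final) plus ATP (1.25 mM final); secreted IL-1B measured by AlphaLISA after 16 hr, decreased signal indicating inhibition.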
TDP1 cell CPT – DT40-hTDP1 cell growth loss with CPT; chicken DT40 Tdp1-/-;hTDP1 cells + 20 nM CPT, ATP luminescence, 48 h; Potency, µM (highest dose often 46.2 µM), without a hit: at the top dose activity change, negative = growth inhibition, actives largely listed as inhibitors; 12% of 420,000 active; also: potency is read from the fitted curve at half-maximal effect; nearly all actives have a fitted effect of over 55% in size
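Cell growth measured by CellTiter-Glo luminescence after a minimum 48 h, 37 C compound exposure with 20 nM CPT in Tdp1-knockout DT40 cells stably expressing hTDP1, seeded 400/well; qHTS titration format.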
TDP1 cell noCPT – qHTS for Inhibitors of human tyrosyl-DNA phosphodiesterase 1 (TDP1): qHTS in cells in absence of CPT; DT40 Tdp1-/- hTDP1 cells, no CPT, ATP luminescence, 48 h; Potency, µM (highest dose often 46.2 µM), for the others: at the top dose activity change, negative = growth inhibition, hits mostly inhibitors; 15% of 420,000 active; also: potency is read from the fitted curve at half-maximal effect; nearly all actives have a fitted effect of over 55% in size
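Compound effects on proliferation are scored in DT40 Tdp1-/-;hTDP1 cells in the absence of CPT. ATP levels (CellTiter-Glo luminescence) are recorded after a ≥48 hr, 37 °C incubation.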
An asterisk follows results filed as active; u = inconclusive; x = no result shown; [ ] = another dose, or the depositor's remark. Unless noted, calls follow the shape of the dose curve; as a rule, active = well fitted curve in the direction sought with a large enough effect; inconclusive = small, poorly fitted or top-dose-only effect, or another doubt; inactive = no such curve, though single readings can be large; an effect the other way counts as inactive or inconclusive. Unless noted, % is scaled to controls: 0 for no effect and ±100 for the full control effect.

SMILES	HT1080 IDH1KD tx	HT1080NT lethal	IL1B secr inh	TDP1 cell CPT	TDP1 cell noCPT
O=C(c1ccc(Cl)cc1)C(CN1CCCC1)c1ccccc1 (stereo unspecified)	20.6µM*	18.4µM*	-98.4*	4.11µM*	4.11µM*
CC1CCCN(C(=O)C(C)Nc2cc(Cl)ccc2N2CCOCC2)C1 (stereo unspecified)	-3.1%	-3.1%	-21.5	-27.8%	u
O=C1c2cccc(NCCCNCCO)c2C(=O)c2cccc(NCCCNCCO)c21	16.4µM*	u	-103.2*	5.8µM*	5.8µM*
COc1ccc(N(C(=O)Cn2nnc3ccccc32)C(C(=O)NCc2ccco2)c2ccncc2)cc1 (stereo unspecified)	0.0%	10.5%	3.6	-6.5%	1.0%
CCCc1sc(N2CCCC(C(N)=O)C2)nc1-c1ccccc1 (stereo unspecified)	-4.3%	-4.3%	1.8	u	18.4µM*
COc1cc(CCC(=O)Nc2cccc(S(=O)(=O)N(C)C)c2)cc(OC)c1OC	7.9%	6.8%	8.0	u	25.9µM*
CC(C)(C)C(=O)COC(=O)c1ccc(N)c([N+](=O)[O-])c1	15.0%	9.1%	16.7	18.4%	9.3%
CCOc1ccc2c(c1)OC1(CCC(C)C1)CC2=O (stereo unspecified)	-6.3%	-13.9%	6.3	-25.2%	-17.7%
CCOc1ccccc1CN1CCN(Cc2c[nH]c3ccccc23)CC1CCO (stereo unspecified)	-25.0%	-28.7%	-4.6	9.2µM*	16.4µM*
CCCc1cc(=O)oc2c3c(cc(OCC(=O)NCCCn4ccnc4)c12)OC(C)(C)CC3	-9.0%	-11.8%	0.0	16.4µM*	25.9µM*
COc1ccc(-c2noc(CN(C(=O)C(C)Oc3ccc(C)cc3)C(C)C)n2)cc1 (stereo unspecified)	x	x	x	16.4µM*	14.6µM*
O=C(Nc1nccs1)C(c1ccccc1)N1CCCC1 (stereo unspecified)	9.9%	3.4%	-9.9	3.8%	-0.1%
COc1cc2oc(=O)cc(-c3ccc(-c4ccc(O)cc4)cc3)c2c(OC)c1OC	-22.9%	-22.4%	-13.9	u	18.4µM*
COc1ccc(-c2cc(C(=O)N3CCCCCC3)c3cc(C)ccc3n2)cc1	-28.4%	0.2%	-3.2	u	u
COC(C[C@H](O)C[C@H](O)COCc1ccccc1)OC	8.9%	13.3%	0.0	11.3%	-9.2%
COc1ccc(OC)c(NC(=O)Nc2nnc(N3CCC(C)CC3)s2)c1	13.4%	20.6%	-5.9	u	u
c1ccc2nc(N3CCCC3)c(N3CCCC3)nc2c1	-3.8%	3.2%	32.4	-5.0%	u
CCN(CC)S(=O)(=O)c1ccc(N(C)Cc2cccnc2)nc1	2.4%	0.9%	-9.6	u	-29.0%
COC(=O)CNC(=O)C12CC3CC(C1)CC(c1ccc(C)cc1)(C3)C2	6.4%	6.6%	14.0	-4.2%	5.0%
Cc1ccc(C)c(CN2C[C@H](Sc3nc4ccccc4[nH]3)C[C@H]2C(=O)N2CCCN(C)CC2)c1	x	x	x	18.9%[9.04 µM]	-10.3%
Cc1cc(=O)c(C(=O)Nc2cccc(C(=O)NC3CC3)c2)nn1-c1ccccc1Cl	-0.9%	-4.6%	-54.0*	-27.1%	18.0%
O=C(CCl)N1CCN(S(=O)(=O)Cc2ccccc2)CC1	u	u	-99.6*	18.4µM*	4.61µM*
CCOC(=O)c1c(C)nc(C)c(C(=O)OCC)c1-c1ccc(OC)cc1	3.2%	15.3%	21.2	u	u
Cc1cc(N)n(-c2nc(-c3cccnc3)nc3ccccc23)n1	-11.0%	-3.9%	u	25.9µM*	18.4µM*
